Laboratory results taken from PubChem BioAssay AID1159580 (chemical genetic matrix, 2015).
Among all 5,500 compounds or so, about 2,000 (36%) were called active. Not shown: some 18% with an inconclusive outcome. No stated cut-off is given here; in the data, active means normalized growth mostly below about 0.91 (no sharp cut-off); inconclusive means no clear call, values can overlap the other calls; inactive means mostly above about 0.92. Some of the results follow.

Assay: chemical genetic growth profiling, strain panel (AID 1159580);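 further: tested at 20 µM; growth read once vehicle control cultures reached saturation at 30 °C; 1 = growth at the plate median or of vehicle wells; lower values mean less growth of the strain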
Conditions: growth OD

Measured: normalized growth

N[C@H](Cc1ccccc1)C(=O)O
inactive: S. cerevisiae deletion strains, locus YJR043C, strain POL32, hits give low values 1.01 | S. cerevisiae deletion strains, locus YJR066W, strain TOR1, hits give low values 0.943 | S. cerevisiae deletion strains, locus YKL009W, strain mrt4, hits give low values 1.01 | S. cerevisiae deletion strains, locus YKL068W, hits give low values 1.01 | S. cerevisiae deletion strains, locus YKL085W, strain MDH1 (second series), hits give low values 1.01 | S. cerevisiae deletion strains, locus YKL085W, strain MDH1, hits give low values 1.01 | S. cerevisiae deletion strains, locus YKL160W, strain elf1, hits give low values 1.04 | S. cerevisiae deletion strains, locus YKL190W, strain CNB1, hits give low values 1.02 | S. cerevisiae deletion strains, locus YKR001C, strain vps1, hits give low values 0.997 | S. cerevisiae deletion strains, locus YKR026C, strain gcn3, hits give low values 0.988 | S. cerevisiae deletion strains, locus YKR091W, strain srl3, hits give low values 1 | S. cerevisiae deletion strains, locus YLL001W, strain dnm1, hits give low values 0.973 | S. cerevisiae deletion strains, locus YLL026W, hits give low values 0.984 | S. cerevisiae deletion strains, locus YLL041C, strain sdh2, hits give low values 1 | S. cerevisiae deletion strains, locus YLR027C, strain aat2, hits give low values 1 | S. cerevisiae deletion strains, locus YLR039C, strain RIC1, hits give low values 1.02 | S. cerevisiae deletion strains, locus YLR058C, strain SHM2, hits give low values 1.02 | S. cerevisiae deletion strains, locus YLR102C, strain apc9, hits give low values 0.995 | S. cerevisiae deletion strains, locus YLR113W, strain HOG1, hits give low values 1.05 | S. cerevisiae deletion strains, locus YLR221C, strain rsa3, hits give low values 0.975 | S. cerevisiae deletion strains, locus YLR258W, strain gsy2, hits give low values 1.03 | S. cerevisiae deletion strains, locus YLR262C, strain YPT6 (second series), hits give low values 0.987 | S. cerevisiae deletion strains, locus YLR262C, strain YPT6, hits give low values 1.04 | S. cerevisiae deletion strains, locus YLR268W, strain sec22, hits give low values 0.994 | S. cerevisiae deletion strains, locus YLR320W, strain mms22, hits give low values 0.949 | S. cerevisiae deletion strains, locus YLR330W, strain CHS5, hits give low values 1.02 | S. cerevisiae deletion strains, locus YLR342W, strain FKS1 (second series), hits give low values 1 | S. cerevisiae deletion strains, locus YLR342W, strain FKS1, hits give low values 1.02 | S. cerevisiae deletion strains, locus YLR357W, strain rsc2, hits give low values 1.01 | S. cerevisiae deletion strains, locus YLR370C, strain arc18, hits give low values 1 | S. cerevisiae deletion strains, locus YLR371W, strain rom2, hits give low values 0.982 | S. cerevisiae deletion strains, locus YLR384C, strain iki3, hits give low values 0.991 | S. cerevisiae deletion strains, locus YLR418C, strain cdc73, hits give low values 0.975 | S. cerevisiae deletion strains, locus YML016C, strain PPZ1, hits give low values 1.01 | S. cerevisiae deletion strains, locus YML032C, strain rad52, hits give low values 0.986 | S. cerevisiae deletion strains, locus YML120C, strain ndi1, hits give low values 0.987 | S. cerevisiae deletion strains, locus YML124C, strain tub3, hits give low values 0.997 | S. cerevisiae deletion strains, locus YMR058W, strain fet3, hits give low values 0.987 | S. cerevisiae deletion strains, locus YMR078C, strain ctf18, hits give low values 1 | S. cerevisiae deletion strains, locus YMR125W, strain sto1, hits give low values 1 | S. cerevisiae deletion strains, locus YMR129W, hits give low values 0.978 | S. cerevisiae deletion strains, locus YMR205C, strain PFK2, hits give low values 0.985 | S. cerevisiae deletion strains, locus YMR223W, strain ubp8, hits give low values 1.01 | S. cerevisiae deletion strains, locus YMR231W, strain pep5, hits give low values 0.984 | S. cerevisiae deletion strains, locus YMR263W, strain SAP30, hits give low values 1.01 | S. cerevisiae deletion strains, locus YMR307W, strain GAS1, hits give low values 1.01 | S. cerevisiae deletion strains, locus YNL067W, strain RPL9B, hits give low values 1.02 | S. cerevisiae deletion strains, locus YNL071W, strain lat1, hits give low values 0.983 | S. cerevisiae deletion strains, locus YNL128W, strain TEP1, hits give low values 1.02 | S. cerevisiae deletion strains, locus YNL153C, strain GIM3, hits give low values 1.03 | S. cerevisiae deletion strains, locus YNL183C, strain NPR1, hits give low values 0.988 | S. cerevisiae deletion strains, locus YNL209W, strain ssb2, hits give low values 1.02 | S. cerevisiae deletion strains, locus YNL233W, strain BNI4, hits give low values 1.01 | S. cerevisiae deletion strains, locus YNL248C, strain rpa49, hits give low values 1 | S. cerevisiae deletion strains, locus YNL250W, strain rad50, hits give low values 1 | S. cerevisiae deletion strains, locus YNL271C, strain bni1, hits give low values 1.01 | S. cerevisiae deletion strains, locus YNL298W, strain CLA4, hits give low values 1.02 | S. cerevisiae deletion strains, locus YNL307C, strain MCK1, hits give low values 0.993 | S. cerevisiae deletion strains, locus YNL322C, strain KRE1 (second series), hits give low values 1.03 | S. cerevisiae deletion strains, locus YNR049C, strain mso1, hits give low values 1 | S. cerevisiae deletion strains, locus YNR052C, strain pop2, hits give low values 1.01 | S. cerevisiae deletion strains, locus YOL006C, strain TOP1, hits give low values 1.03 | S. cerevisiae deletion strains, locus YOL012C, strain htz1 2.29 | S. cerevisiae deletion strains, locus YOL147C, strain pex11, hits give low values 1.01 | S. cerevisiae deletion strains, locus YOR001W, strain rrp6, hits give low values 0.943 | S. cerevisiae deletion strains, locus YOR061W, strain CKA2, hits give low values 1.02 | S. cerevisiae deletion strains, locus YOR069W, strain VPS5, hits give low values 1.01 | S. cerevisiae deletion strains, locus YOR070C, strain gyp1, hits give low values 0.983 | S. cerevisiae deletion strains, locus YOR080W, strain dia2, hits give low values 0.988 | S. cerevisiae deletion strains, locus YOR083W, strain WHI5, hits give low values 0.991 | S. cerevisiae deletion strains, locus YOR106W, strain vam3, hits give low values 1.03 | S. cerevisiae deletion strains, locus YOR136W, strain idh2, hits give low values 1 | S. cerevisiae deletion strains, locus YOR144C, strain elg1, hits give low values 0.999 | S. cerevisiae deletion strains, locus YOR184W, strain ser1, hits give low values 0.994 | S. cerevisiae deletion strains, locus YOR231W, strain MKK1, hits give low values 1.08 | S. cerevisiae deletion strains, locus YOR265W, strain rbl2, hits give low values 0.992 | S. cerevisiae deletion strains, locus YOR270C, strain vph1, hits give low values 0.986 | S. cerevisiae deletion strains, locus YOR290C, strain snf2, hits give low values 1.02 | S. cerevisiae deletion strains, locus YOR316C, strain cot1, hits give low values 1 | S. cerevisiae deletion strains, locus YPL051W, strain arl3, hits give low values 1.01 | S. cerevisiae deletion strains, locus YPL078C, strain atp4, hits give low values 1.03 | S. cerevisiae deletion strains, locus YPL106C, strain sse1, hits give low values 1.03 | S. cerevisiae deletion strains, locus YPL240C, strain hsp82, hits give low values 0.994 | S. cerevisiae deletion strains, locus YPL256C, strain CLN2, hits give low values 1.06 | S. cerevisiae deletion strains, locus YPR119W, strain clb2, hits give low values 0.995 | S. cerevisiae deletion strains, locus YPR141C, strain kar3, hits give low values 1 | S. cerevisiae deletion strains, locus YPR163C, strain tif3, hits give low values 1 | S. cerevisiae deletion strains, locus YPR167C, strain met16, hits give low values 1 | S. cerevisiae deletion strains, strain wtn01, hits give low values 0.996 | S. cerevisiae strains, strain wild type, hits give low values 1.01
